# In the supplement of paper PMC10849652:
# The full data set covers some 7,900 targets. This sample favours those with a hit. About 0.6% of all pairs of compound and target were hits. A number with no mark means an inactive call.
# Tests used:
# Experiment in all cases: log2 fold change, soluble protein after heating vs DMSO (PISA); higher = thermal stabilisation; K562 cells, 10 uM, 30 min; active = over 0.2 and 3.5 SD of the protein, either way, in both replicates (recomputed)
# [1] = compound: NC(=O)Nc1cc(-c2cccc(F)c2)sc1C(=O)N[C@H]1CCCNC1
# Method in brief: (§1)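 Soluble protein was quantified by TMTpro 16plex LC-MS/MS after channel sums were equalised. It was obtained as the supernatant after 21,000xg for 90 min from pooled aliquots of K562 cells (2×10^6 cells/mL, 10 μM compound, 30 min) heated for 3 min across 48°C-58°C and extracted in PBS with 0.5% NP-40 at 4°C. Thermal stability values are relative to control samples and come from duplicates. They are given as log2 fold changes.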
# [2] = compound: NC(=O)c1cnc(N[C@@H]2CCCC[C@@H]2N)nc1Nc1cccc(-n2nccn2)c1
# Method in brief: as §1
# [3] = compound: NC1(c2ccc(-c3nc4ccn5c(=O)[nH]nc5c4cc3-c3ccccc3)cc2)CCC1
# Method in brief: as §1
# [4] = compound: NCC(=O)Nc1ccc(-n2nc(C(F)(F)F)cc2-c2ccc3c(ccc4ccccc43)c2)cc1
# Method in brief: as §1
# [5] = compound: Nc1ccccc1NC(=O)c1ccc(CNC(=O)OCc2cccnc2)cc1 [entinostat]
# Method in brief: as §1
# [6] = compound: O=C(CCCCCCC(=O)Nc1ccccc1)NO [vorinostat]
# Method in brief: as §1
# [7] = compound: O=C(CCCCCCNC(=O)c1cnc(N(c2ccccc2)c2ccccc2Cl)nc1)NO [citarinostat]
# Method in brief: as §1
# [8] = compound: O=C(O)c1ccc2c(c1)nc(Nc1cccc(Cl)c1)c1ccncc12 [silmitasertib]
# Method in brief: as §1
# [9] = compound: O=C1NC(=O)C(c2cnc3ccccn23)=C1c1cn2c3c(cc(F)cc13)CN(C(=O)N1CCCCC1)CC2
# Method in brief: as §1
# [10] = compound: c1cc(OCCN2CCCCC2)cc(-c2n[nH]c3ccc(-c4nnc[nH]4)cc23)c1
# Method in brief: as §1
# [11] = compound: c1cn2cc(-c3ccc4cn[nH]c4c3)nc(Nc3ccc(N4CCOCC4)cc3)c2n1 [entospletinib]
# Method in brief: as §1
# UniProt Q96GS6, sequence (Q96GS6 whole entry, looked up): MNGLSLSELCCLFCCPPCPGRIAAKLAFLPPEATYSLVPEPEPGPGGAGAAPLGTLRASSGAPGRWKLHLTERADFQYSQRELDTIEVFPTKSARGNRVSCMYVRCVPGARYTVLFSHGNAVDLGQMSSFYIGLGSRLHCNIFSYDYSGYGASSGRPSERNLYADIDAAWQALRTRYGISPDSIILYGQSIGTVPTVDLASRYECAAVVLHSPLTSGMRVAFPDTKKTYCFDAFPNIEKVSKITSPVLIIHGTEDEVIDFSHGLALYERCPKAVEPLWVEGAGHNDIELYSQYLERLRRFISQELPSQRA
# UniProt O95433, sequence (O95433 whole entry, looked up): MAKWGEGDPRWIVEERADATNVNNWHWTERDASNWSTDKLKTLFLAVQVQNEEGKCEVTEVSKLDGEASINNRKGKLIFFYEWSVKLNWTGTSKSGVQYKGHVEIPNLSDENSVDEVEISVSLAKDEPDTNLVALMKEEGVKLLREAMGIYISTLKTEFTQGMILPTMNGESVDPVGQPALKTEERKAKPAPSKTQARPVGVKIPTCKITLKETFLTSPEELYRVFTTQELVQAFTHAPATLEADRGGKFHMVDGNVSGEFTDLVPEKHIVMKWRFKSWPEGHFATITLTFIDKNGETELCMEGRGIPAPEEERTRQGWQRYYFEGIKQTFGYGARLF
# UniProt P21283, sequence (P21283 whole entry, looked up): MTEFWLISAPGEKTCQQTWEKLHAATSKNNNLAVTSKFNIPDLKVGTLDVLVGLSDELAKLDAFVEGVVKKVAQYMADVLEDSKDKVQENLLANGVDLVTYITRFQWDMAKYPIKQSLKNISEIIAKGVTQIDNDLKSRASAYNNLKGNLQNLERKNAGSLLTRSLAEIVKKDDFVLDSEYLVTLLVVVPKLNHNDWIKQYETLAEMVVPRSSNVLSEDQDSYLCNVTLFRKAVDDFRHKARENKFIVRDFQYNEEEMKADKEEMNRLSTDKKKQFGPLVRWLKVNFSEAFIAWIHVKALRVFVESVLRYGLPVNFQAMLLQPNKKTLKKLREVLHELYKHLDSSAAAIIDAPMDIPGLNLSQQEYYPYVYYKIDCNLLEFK
# UniProt Q9UJX6, sequence (Q9UJX6 whole entry, looked up): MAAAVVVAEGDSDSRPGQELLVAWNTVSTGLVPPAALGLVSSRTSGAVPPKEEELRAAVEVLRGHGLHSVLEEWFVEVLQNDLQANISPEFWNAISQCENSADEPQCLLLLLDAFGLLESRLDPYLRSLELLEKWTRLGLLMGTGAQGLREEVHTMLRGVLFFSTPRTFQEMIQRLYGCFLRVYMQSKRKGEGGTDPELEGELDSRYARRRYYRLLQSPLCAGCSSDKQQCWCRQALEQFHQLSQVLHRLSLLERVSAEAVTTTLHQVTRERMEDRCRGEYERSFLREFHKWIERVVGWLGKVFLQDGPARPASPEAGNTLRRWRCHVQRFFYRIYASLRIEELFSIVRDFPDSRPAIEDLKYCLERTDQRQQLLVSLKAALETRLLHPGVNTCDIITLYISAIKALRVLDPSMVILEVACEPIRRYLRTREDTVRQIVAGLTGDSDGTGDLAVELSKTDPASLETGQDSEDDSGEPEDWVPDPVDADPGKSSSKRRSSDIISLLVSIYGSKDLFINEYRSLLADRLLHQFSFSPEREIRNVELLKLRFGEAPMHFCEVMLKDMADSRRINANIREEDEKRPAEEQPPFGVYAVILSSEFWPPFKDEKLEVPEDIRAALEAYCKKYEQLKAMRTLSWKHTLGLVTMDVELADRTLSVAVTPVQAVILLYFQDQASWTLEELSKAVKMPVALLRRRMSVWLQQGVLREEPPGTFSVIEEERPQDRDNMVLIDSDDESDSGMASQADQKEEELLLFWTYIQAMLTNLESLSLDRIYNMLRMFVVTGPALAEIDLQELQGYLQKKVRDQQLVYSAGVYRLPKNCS
# UniProt Q06481, sequence (Q06481 whole entry, looked up): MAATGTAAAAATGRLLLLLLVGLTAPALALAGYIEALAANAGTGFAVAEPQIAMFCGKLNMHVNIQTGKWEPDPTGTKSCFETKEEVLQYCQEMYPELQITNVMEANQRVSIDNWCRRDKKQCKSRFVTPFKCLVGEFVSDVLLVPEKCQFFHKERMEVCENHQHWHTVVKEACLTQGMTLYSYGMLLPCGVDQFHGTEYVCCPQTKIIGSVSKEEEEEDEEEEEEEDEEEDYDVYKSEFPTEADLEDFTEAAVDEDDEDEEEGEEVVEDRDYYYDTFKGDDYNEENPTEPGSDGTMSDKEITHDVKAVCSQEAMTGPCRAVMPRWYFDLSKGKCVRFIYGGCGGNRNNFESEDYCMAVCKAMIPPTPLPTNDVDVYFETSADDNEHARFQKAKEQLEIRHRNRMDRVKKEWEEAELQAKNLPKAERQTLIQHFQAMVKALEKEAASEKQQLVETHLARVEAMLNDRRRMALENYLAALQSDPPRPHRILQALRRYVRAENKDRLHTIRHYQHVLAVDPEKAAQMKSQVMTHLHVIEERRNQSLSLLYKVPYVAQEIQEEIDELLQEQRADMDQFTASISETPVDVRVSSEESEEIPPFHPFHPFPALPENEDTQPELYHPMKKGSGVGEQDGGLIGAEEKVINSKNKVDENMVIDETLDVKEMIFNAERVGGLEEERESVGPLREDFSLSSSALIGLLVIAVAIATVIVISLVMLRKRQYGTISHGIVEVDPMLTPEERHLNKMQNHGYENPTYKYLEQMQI
# UniProt Q9H0E9, sequence (Q9H0E9 whole entry, looked up): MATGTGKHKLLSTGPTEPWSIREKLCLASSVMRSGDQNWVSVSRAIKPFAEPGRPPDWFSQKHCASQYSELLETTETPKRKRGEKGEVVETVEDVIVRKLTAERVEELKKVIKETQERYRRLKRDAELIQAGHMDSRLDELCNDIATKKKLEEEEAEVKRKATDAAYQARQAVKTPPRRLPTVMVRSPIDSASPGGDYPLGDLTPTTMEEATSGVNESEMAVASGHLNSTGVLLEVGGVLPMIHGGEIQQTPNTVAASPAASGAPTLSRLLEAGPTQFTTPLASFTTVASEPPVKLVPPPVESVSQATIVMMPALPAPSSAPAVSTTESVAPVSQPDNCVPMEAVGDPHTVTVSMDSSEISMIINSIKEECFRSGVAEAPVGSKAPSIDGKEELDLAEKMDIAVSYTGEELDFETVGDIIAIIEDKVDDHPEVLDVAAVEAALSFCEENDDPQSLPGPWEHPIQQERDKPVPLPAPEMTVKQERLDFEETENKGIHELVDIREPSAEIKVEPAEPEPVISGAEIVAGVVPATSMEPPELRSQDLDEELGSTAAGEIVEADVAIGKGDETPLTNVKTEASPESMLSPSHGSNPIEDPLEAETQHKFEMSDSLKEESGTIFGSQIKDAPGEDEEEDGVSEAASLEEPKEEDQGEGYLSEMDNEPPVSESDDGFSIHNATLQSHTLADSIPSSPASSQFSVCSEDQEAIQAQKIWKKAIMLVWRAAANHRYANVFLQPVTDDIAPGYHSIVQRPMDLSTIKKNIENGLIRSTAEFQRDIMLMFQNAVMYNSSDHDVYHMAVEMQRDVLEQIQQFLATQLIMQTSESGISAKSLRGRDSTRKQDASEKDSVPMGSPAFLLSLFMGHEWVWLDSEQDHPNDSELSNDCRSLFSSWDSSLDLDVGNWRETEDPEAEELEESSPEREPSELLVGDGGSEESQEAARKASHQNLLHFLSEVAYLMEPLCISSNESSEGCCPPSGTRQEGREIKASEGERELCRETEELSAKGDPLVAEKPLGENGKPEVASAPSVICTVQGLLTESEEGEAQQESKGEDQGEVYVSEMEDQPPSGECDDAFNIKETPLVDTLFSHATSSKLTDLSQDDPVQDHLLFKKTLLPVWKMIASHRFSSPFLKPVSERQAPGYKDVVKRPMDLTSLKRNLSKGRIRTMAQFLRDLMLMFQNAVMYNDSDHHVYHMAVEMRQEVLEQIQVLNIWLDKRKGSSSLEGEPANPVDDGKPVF
# UniProt P31749, sequence (P31749 whole entry, looked up): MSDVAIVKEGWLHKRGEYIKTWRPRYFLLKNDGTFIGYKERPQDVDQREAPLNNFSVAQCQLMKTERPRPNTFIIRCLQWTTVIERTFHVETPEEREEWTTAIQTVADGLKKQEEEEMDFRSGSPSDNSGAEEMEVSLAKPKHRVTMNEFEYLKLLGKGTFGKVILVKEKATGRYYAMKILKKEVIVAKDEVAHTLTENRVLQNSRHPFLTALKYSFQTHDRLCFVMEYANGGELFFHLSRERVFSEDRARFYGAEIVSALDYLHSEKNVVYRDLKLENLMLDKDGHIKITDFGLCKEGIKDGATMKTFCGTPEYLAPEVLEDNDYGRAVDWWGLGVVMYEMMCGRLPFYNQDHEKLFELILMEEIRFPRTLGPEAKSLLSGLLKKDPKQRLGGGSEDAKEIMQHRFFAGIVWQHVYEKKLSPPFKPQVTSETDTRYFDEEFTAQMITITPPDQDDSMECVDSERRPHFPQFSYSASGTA
# UniProt Q53FZ2, sequence (Q53FZ2 whole entry, looked up): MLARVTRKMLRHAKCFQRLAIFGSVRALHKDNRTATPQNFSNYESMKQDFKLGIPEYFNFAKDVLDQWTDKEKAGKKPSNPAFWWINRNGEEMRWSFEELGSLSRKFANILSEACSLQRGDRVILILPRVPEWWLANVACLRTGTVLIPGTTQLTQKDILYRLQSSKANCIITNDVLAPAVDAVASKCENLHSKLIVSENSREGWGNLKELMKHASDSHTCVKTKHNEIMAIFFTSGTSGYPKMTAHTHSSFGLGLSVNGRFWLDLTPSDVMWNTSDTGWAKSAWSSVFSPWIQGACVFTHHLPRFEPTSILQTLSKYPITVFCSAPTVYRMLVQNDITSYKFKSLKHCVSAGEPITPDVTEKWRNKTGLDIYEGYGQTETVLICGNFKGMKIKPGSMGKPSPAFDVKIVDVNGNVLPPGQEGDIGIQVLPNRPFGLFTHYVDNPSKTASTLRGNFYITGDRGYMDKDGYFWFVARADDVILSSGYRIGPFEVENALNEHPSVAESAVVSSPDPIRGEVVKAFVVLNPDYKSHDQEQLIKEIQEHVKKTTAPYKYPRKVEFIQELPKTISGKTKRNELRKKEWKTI
Target,log2 fold change [1],log2 fold change [2],log2 fold change [3],log2 fold change [4],log2 fold change [5],log2 fold change [6],log2 fold change [7],log2 fold change [8],log2 fold change [9],log2 fold change [10],log2 fold change [11]
ABHD17A isoform 2 (UniProt Q96GS6),0.036,-0.119,-0.049,-0.078,-0.104,-0.04,0.036,-0.02,0.01,0.051,-0.076
ASH2L (UniProt Q9UBL3),-0.025,-0.075,0.002,-0.074,0.025,0.013,0.044,0.08,-0.064,-0.05,-0.02
ARL1 (UniProt P40616),0.142,0.055,-0.173,-0.019,0.031,0.149,0.161,0.006,0.04,0.007,-0.139
APLP2 (UniProt Q06481),-0.13,-0.021,0.036,0.054,-0.063,-0.035,0.02,0,0.074,0.046,-0.009
AP2B1 isoform 2 (UniProt P63010),-0.225 (active),0.01,0.037,0.002,0,0.01,0.019,0.02,-0.202,-0.182,0.032
ATP6V1C1 (UniProt P21283),-0.015,-0.135,-0.173,-0.09,0.062,0.039,0.008,0.03,0.025,-0.103,-0.02
AKT1 (UniProt P31749),-0.085,-0.276,1.61 (active),-0.002,0.201,-0.024,0.138,0.004,0.1,0.027,-0.04
ANAPC2 (UniProt Q9UJX6),0.079,-0.025,-0.063,-0.023,0.02,0.074,0.124,0.087,0.027,-0.049,-0.001
ACSM3 (UniProt Q53FZ2),0.017,0,0.021,-0.125,0.009,0.122,0.122,0.06,-0.134,-0.094,-0.004
ACP1 (UniProt P24666),-0.079,-0.24,-0.002,-0.199,0.093,0.01,0.012,0.088,-0.074,-0.014,0.102
BRD8 (UniProt Q9H0E9),0.008,-0.107,0.038,-0.014,-0.041,-0.125,-0.12,0.038,0.022,-0.059,0.031
AAR2 (UniProt Q9Y312),-0.016,-0.015,0.066,-0.034,0.026,0.19,-0.009,0.035,0.04,-0.067,-0.017
ADPRHL2 (UniProt Q9NX46),-0.022,-0.02,-0.056,-0.045,0.027,-0.039,0.076,-0.045,-0.028,0.055,0.024
AHSA1 (UniProt O95433),-0.002,-0.005,-0.131,-0.043,0.022,0.013,0.026,0.019,-0.009,-0.003,-0.017
